Results published in the OligoGym collection.

What follows are sequences tested against SEMA6D (assay: pooled miR-30 sensor sort-seq; sequence = guide strand). Conditions: shRNA.
Also: reference of the scale not given here.

Sequence | sensor-assay potency score (higher = more potent)
TTGAATAGTGATAGTCGACAGT | -0.481
TACTGTATAAACTTGATCCCTG | 0.49
TATGTCTGTAATAGACTGCAGA | -0.657

What follows are sequences tested against SENP1 in the same assay as above. Conditions: shRNA.

Sequence | sensor-assay potency score (higher = more potent)
AACAGTAACAGGAATCTCCTTT | -0.105
TTTACTTCGCTCCATCAGCATA | -1.5
TATTGCAAGAGTATTCTGCAGG | -0.448
TAATAGGTAATATTCTTCTTTC | -0.79
TACTGGAACTAAGACATCGAGA | -0.808
TTGAACTGTCTCTTCTGCTGTA | 0.936
TATCAGTTAATTTATGACCTTT | 0.136
TAGAGTTTGAATATCTTTGCGT | 0.243
TGTACTAACATGTCGCCTCTGA | 0.2
TTGATTGGTCTGTCTTTGGTAA | -0.497
TTCACTGAGAACTTCATCCTGA | 0.885
TTATCTGAGTAATAGCTTGGAT | 0.0199

These sequences were tested against SERPINB7 in the same assay as above. Conditions: shRNA.

Sequence | sensor-assay potency score (higher = more potent)
TTGATTGTCATCCATCTCTCTG | -0.525
ATTTCCTTGATTGTCATCCATC | -1.25
TTCTTCTCTATCTTGAACTGAG | -0.146
TTCTACAATATTACTTCCTGTG | -0.132
TAGAAGAGTTTCCATATCCTGA | 0.0524
TTTTCTACAATATTACTTCCTG | 0.325
TAAGATTTGTGCATCATCCTTG | 1.22
TACTTAGAGGTCATTCGCCTTG | -0.685
TAATATTACGTCTAGTGTCTTC | -0.265
TTCATAATTCTTCTCTATCTTG | -0.438
TTCTCTATCTTGAACTGAGGAA | -0.416

Each sequence was assayed against SERPINE2 in the same assay as above. Conditions: shRNA.

Sequence | sensor-assay potency score (higher = more potent)
TACAGCTGTGAACTTGGGCAGG | -0.9
TTGATGAATCAAACATGTCAGT | -0.681
TTGTGCTACAGCTGTGAACTTG | -0.393
TTGTCAATCATATCCCTGGTTT | -0.515
TTTAACAGAACTATGAAAGATG | -0.755
AACAGAAACACTTGCATCGAGT | -0.757
TTAATATTTTACCAACTCCATT | -1.64
TACAGTGTTCCAGCCATCCTGC | -0.935
TTCCTCAGTACAGTGTTCCAGC | -0.117
TATTTTTGCAAAATTTGCCTTT | -0.263
TATTTTAGTGAATACATGCATT | -0.736
ATTCTTAACAAACACGGCGTTA | -0.703
